Screening results (PubChem)
Mtb FBA inh: inhibits M. tuberculosis FBA enzyme; P9WQA3; 360,000 compounds, 2.3% hits; AID 588726; inhibition, % at 1 µM; purified M. tuberculosis FBA, fluorescence read-out; in the data active = inhibition above about 27%;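 also: 0% = vehicle and 100% = reference inhibitor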
Target sequence (P9WQA3 whole entry, looked up): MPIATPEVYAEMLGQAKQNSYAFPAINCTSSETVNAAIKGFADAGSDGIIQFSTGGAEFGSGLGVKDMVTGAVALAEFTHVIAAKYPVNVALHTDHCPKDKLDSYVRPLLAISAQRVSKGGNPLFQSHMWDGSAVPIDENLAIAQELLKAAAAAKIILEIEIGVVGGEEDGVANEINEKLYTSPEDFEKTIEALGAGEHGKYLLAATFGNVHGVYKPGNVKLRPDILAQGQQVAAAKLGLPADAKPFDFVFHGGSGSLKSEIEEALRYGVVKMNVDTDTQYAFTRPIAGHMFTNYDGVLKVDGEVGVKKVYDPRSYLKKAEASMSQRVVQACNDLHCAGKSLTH
RecA intein inh: blocks M. tuberculosis RecA intein splicing. P9WHJ3. cell-free RecA intein splicing, fluorescence. inhibition, % (no concentration beside the values). 290,000 compounds, 0.75% hits; in the data active = inhibition above about 30%;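 also: 0% = vehicle wells and 100% = reference inhibitor control wells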
CCHFV vOTU inh: CCHFV vOTU protease inhibition. Pep-AMC fluorescence. inhibition, % at 11.5 µM. 370,000 compounds, 0.55% hits. AID 651958; also: 0% = vehicle wells with enzyme and 100% = no enzyme wells
GDH-TPI inh: inhibits GDH-TPI coupling enzymes, artifact for Mtb FBA screen; GDH-TPI coupled enzyme counterscreen, NADH absorbance; inhibition, % at 4.8 µM; 360,000 compounds, 1.2% hits;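 also: 0% = DMSO wells and 100% = wells lacking the enzyme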
* = called active by the depositor; i = inactive; x = not tested or not shown; + = active, no number. Compounds with a hit are over-represented: about 4.2% of the library has one in this group of screens. Rule as the data show it, unless noted: active = inhibition above about 30%; inactive = the rest.

SMILES	Mtb FBA inh	RecA intein inh	CCHFV vOTU inh	GDH-TPI inh
O=C(COC(=O)c1ccc(F)cc1Cl)NC1CCCCCCC1	3	x	-4	13
CCOc1ccccc1N(C(=O)c1snc(C(N)=O)c1N)C(C(=O)NCc1ccccc1)c1ccc(O)cc1 (centres undefined)	7	-2	-22	10
Cc1cc2[nH]c(=O)c(=O)[nH]c2cc1S(=O)(=O)Nc1cccc(Cl)c1C	0	0	1	11
O=C(N/N=C/c1sc(=O)n(-c2ccccc2)c1Cl)c1ccncc1	-3	20	22	36*
Cc1ccccc1-c1cccc([C@@H]2C[C@H]3[C@H](CON3C)CN2Cc2cc(Cl)cc(Cl)c2)c1	3	x	-6	8
O[C@@H]1CN(CC2CCCCC2)[C@@H](c2ccccc2)C[C@H]1n1cc(-c2ccc(F)cc2)nn1	-1	x	9	8
Cc1cc(=O)oc2c3c(cc(OCC(=O)NCc4ccncc4)c12)OC(C)(C)CC3	+	-4	-204	16
O=c1nccc(N/N=C/c2ccccc2O)[nH]1	2	-4	11	38*
COc1ccc2c(=O)cc(-c3ccccc3F)oc2c1	11	0	-7	3
O=C(CN1CCCC1)N1CCCc2c1c(=O)oc1ccc(OCc3ccccc3)cc21	21	2	-14	34*
COc1ccc(NC(=O)/C=C/c2ccc(S(=O)(=O)N3CCOCC3)cc2)cc1	1	x	3	5
Cc1ccc(C(=O)N/C(=C/c2ccc(-c3cccc([N+](=O)[O-])c3)o2)C(=O)NC(C)C)cc1	-3	-1	12	49*
O=C(Cc1ccccn1)c1ccncc1	7	x	-10	10
C#CCn1c(=NC(=O)c2ccc(S(=O)(=O)N3CCc4ccccc4C3)cc2)sc2cc(S(N)(=O)=O)ccc21	10	2	x	48*
COc1cnc(-c2ccccn2)nc1NC(C)C	46*	-9	-1	1
N#C/C(=C\c1ccccn1)c1ccccn1	2	-1	-7	17
CCN(C(=O)c1c(C)noc1C)c1c(N)n(Cc2ccccc2)c(=O)[nH]c1=O	-1	x	0	-6
Cc1nn(CC(=O)NCCCN2CC(C)CC(C)C2)c(=O)c2cccn12 (centres undefined)	1	2	-6	1
Oc1ccc(/C=N/Nc2ccc(C(F)(F)F)cn2)cc1	-2	-3	13	19
COCCNc1oc(/C=C/c2ccccc2)nc1C#N	x	-54	-368	22
CCCSc1nc(N)c2c3c(sc2n1)CN(C)CC3	41*	2	x	27
COc1cccc(-c2nc(CS(=O)(=O)CC(=O)NCCN3CCOCC3)c(C)o2)c1	4	-1	-4	18
CC1=NN(c2ccccc2)C(=O)/C1=C\C=C\c1ccccc1	-2	1	-5	12
CC(=O)c1ccc(N2CCN(S(=O)(=O)c3c(C)[nH]c(C)c3C(=O)N3CCCC3)CC2)cc1	0	-1	-2	21
COc1ccc(-c2[nH]c(-c3ccccc3)nc2SCC(=O)NC2CCCC2)cc1	19	-3	-1	6
SMILES	Mtb FBA inh	RecA intein inh	CCHFV vOTU inh	GDH-TPI inh
COCCn1c(=NC(=O)c2cc(Cl)sc2Cl)sc2cc(S(N)(=O)=O)ccc21	5	1	9	25
Cc1cccc(C(C)Nc2ccc([N+](=O)[O-])cn2)c1 (centres undefined)	-7	5	5	31*
COc1ccc(/C=N/NS(=O)(=O)c2ccccc2)cc1OC(=O)c1ccc(C)cc1	-3	9	12	10
O=S1(=O)N=C(N/N=C/c2cccs2)c2ccccc21	-3	0	6	39*
O=C(Cn1cc(C(F)(F)F)ccc1=O)Nc1ccc2c(c1)OCO2	1	x	-15	-8
O=C(NCCc1ccccc1)c1ccc(=O)oc1	1	-1	20	75*
CC(=O)c1ccc(Nc2nc(C(C)N)cs2)cc1 (centres undefined)	-5	x	9	31*
COC(=O)c1c(NC(=O)/C=C/C(=O)O)sc(C)c1-c1ccc(C)cc1	1	43*	6	11
CC(/C=N/n1c(-c2cc(C)[nH]n2)n[nH]c1=S)=C\c1ccco1	-1	x	-7	12
Cc1ccc(C2(c3ccccc3)NC(=O)N(CC(=O)N3CC(=O)Nc4ccccc43)C2=O)cc1C (centres undefined)	-1	x	11	0
Cc1ccc(C(=O)N/C(=C\c2cccs2)c2nc3ccccc3[nH]2)cc1	0	1	6	44*
CCOC(=O)c1cc2c(=O)n3cccc(C)c3nc2n(CC(C)C)c1=NC(=O)c1ccco1	+	i	-280	13
N#Cc1cnc(Nc2nc3ccccc3o2)nc1-c1ccccc1	-5	-2	7	33*
C=CC[C@H](CC(=O)NCCO)C(=O)N[C@@H](COC(=O)[C@H](CC=C)CC(=O)OC(C)(C)C)Cc1c[nH]c2ccccc12	-3	x	8	2
CO/N=C/C=C1/N(C)c2ccccc2C1(C)C	-2	-1	9	60*
Nc1ccc(-c2cnc(-c3ccc(N)cc3)nc2)cc1	-6	0	20	67*
CCOC(=O)N1CCN(C(=O)c2cccn3c(=O)c4cc(Br)ccc4nc23)CC1	16	x	-24	7
Cc1nc(C)c(-c2ccc(SCC(=O)Nc3cccc(Cl)c3C)nn2)s1	0	1	1	22
CCCn1c(/C=C/c2ccccc2)nc2ccccc21	53*	5	-30	38*
Cc1cc(C)c(C#N)c(SCc2[nH]nc3c2C(c2ccc(F)cc2)C(C#N)=C(N)O3)n1 (centres undefined)	0	32*	5	5
CCOC(=O)C1CCCN(C(=O)c2ccc3nc(-c4cccc(OC)c4)oc3c2)C1 (centres undefined)	2	4	-5	4
Cc1cc(C)cc(Cn2c3ccc(NC(=O)NCc4ccc(F)cc4)cc3c(=O)n2C)c1	133*	x	-76	8
Cc1ccc(/C=N/Nc2nc(C(C)(C)C)cs2)o1	-1	3	10	1
NSc1nc(N)c2nc(-c3ccccc3)c(-c3ccccc3)nc2n1	23	-14	-11	6
CCc1nc2ccc(C(=O)NCCCN3CCN(c4ccc(F)cc4)CC3)cc2nc1CC	4	-2	-5	1
SMILES	Mtb FBA inh	RecA intein inh	CCHFV vOTU inh	GDH-TPI inh
CC(/C=C/c1ccc2c(c1)OCO2)=N/NC(=O)c1ccc(C)nc1	4	-2	20	36*
CCN(CC)C(=O)Cn1c(=O)n(CC(=O)N2CCCCC2)c(=O)c2sccc21	-1	3	4	7
CCN(CC)S(=O)(=O)c1cc(NC(=O)c2cc([N+](=O)[O-])ccc2N2CCOCC2)ccc1C	-1	5	-1	12
Cc1cc(S(=O)(=O)NCC(C)C)ccc1OCC(=O)NCC1CCCO1 (centres undefined)	0	-1	9	-12
COc1ccccc1/C=N/NC(=O)c1nnn(-c2nonc2N)c1-c1cccs1	4	-1	x	43*
O=C(N/C(=C/c1cccs1)c1nc2ccccc2[nH]1)c1ccccc1	-1	0	7	33*
N#Cc1ccc(C=NN2CCCCCC2)cc1	1	x	3	41*
O=C(Nc1ccccc1C(=O)N1CCCCC1)c1cccs1	0	1	8	-7
COc1cc(C2Nc3ccccc3C(=O)N2NS(C)(=O)=O)ccc1O (centres undefined)	8	-2	8	12
CCCSc1ccc([C@H]2N[C@@](C)(C(=O)OC)[C@H]3C(=O)N(CC)C(=O)[C@@H]23)cc1	-1	x	2	-7
